Source: ChEMBL document CHEMBL3988442, “University of Dundee, Small-Polar-MMV Screening Library” (2021)
For part of these data: Potency and affinity values are given separately.

Assays:
Set-up in all cases: scale not given: direction of the effect not stated beside the values
[1] = target: Protein translocase subunit SecA (Escherichia coli (strain K12)) (UniProt P10408); experiment: Assay to Identify E. coli SecA ATPase Inhibitors; type: functional; conditions: 30 µM
[2] = target: T1, Ubiquitin-activating enzyme e1, putative (Leishmania donovani (strain BPK282A1)) (UniProt E9BSI1); experiment: Leishmania donovani Ubiquitin Activating Enzyme (LdE1); type: functional; conditions: 30 µM
T1 sequence (whole entry): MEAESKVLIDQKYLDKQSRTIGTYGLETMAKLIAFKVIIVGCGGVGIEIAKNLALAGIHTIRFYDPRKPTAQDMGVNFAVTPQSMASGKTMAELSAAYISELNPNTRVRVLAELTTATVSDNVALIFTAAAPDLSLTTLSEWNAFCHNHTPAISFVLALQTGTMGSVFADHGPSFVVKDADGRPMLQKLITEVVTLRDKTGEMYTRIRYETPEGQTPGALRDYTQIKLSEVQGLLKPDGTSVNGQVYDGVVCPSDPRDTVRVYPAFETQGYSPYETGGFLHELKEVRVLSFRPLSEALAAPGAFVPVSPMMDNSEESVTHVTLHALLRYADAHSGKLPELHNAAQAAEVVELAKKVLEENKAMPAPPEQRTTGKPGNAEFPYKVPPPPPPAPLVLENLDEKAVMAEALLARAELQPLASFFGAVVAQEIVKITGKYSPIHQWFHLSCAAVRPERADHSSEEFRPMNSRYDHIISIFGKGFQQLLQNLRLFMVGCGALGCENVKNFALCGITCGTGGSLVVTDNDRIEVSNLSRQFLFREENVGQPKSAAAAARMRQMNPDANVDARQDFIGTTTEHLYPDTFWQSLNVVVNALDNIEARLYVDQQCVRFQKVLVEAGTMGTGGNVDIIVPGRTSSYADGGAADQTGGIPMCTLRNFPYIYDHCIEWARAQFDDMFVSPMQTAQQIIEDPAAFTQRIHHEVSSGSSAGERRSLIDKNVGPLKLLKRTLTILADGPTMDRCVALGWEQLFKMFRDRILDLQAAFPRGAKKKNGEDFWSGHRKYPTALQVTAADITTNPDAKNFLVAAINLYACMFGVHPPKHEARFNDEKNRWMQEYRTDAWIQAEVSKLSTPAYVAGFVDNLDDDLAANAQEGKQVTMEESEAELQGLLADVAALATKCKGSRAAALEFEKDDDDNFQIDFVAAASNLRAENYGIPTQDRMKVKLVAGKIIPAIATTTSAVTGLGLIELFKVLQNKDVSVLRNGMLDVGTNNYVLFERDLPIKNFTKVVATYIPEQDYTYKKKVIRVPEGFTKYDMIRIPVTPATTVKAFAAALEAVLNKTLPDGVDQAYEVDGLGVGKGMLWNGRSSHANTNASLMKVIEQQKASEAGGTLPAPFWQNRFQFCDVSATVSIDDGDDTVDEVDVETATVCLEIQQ

[3] = target: Sialic acid-binding Ig-like lectin 9 (Homo sapiens) (UniProt Q9Y336); experiment: Hs-Siglec9 ALPHAscreen SOP 20170721; conditions: 10 µM
Trypanosoma cruzi = experiment: Trypanosoma cruzi phosphomannomutase and mannose-1-phosphate guanylyltransferase assay; type: functional; conditions: 10 µM
[4] = target: T2, Arginase-2, mitochondrial (Homo sapiens) (UniProt P78540); experiment: in vitro enzyme assay to detect the production of urea directly proportional to the activity of Arginase II; type: functional; conditions: 33.3 µM; also: in the data most compounds retested in dose-response had high values
T2 sequence (whole entry): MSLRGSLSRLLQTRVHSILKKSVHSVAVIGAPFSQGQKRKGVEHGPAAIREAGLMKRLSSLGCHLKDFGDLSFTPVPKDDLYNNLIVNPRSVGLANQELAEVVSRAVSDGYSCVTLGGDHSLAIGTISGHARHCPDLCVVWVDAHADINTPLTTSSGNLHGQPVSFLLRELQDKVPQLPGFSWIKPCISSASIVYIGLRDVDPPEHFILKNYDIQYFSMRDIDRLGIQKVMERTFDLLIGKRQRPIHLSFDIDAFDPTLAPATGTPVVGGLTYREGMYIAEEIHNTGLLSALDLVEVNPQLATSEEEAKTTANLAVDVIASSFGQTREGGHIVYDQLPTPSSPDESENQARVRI

[5] = target: T3, Proteasome subunit beta (Trypanosoma cruzi) (UniProt O96673); experiment: Trypanosoma cruzi proteasome chymotrypsin-like activity (TcProtChymo) assay.; also: in the data most compounds retested in dose-response had high values; type: functional; conditions: 9.37 µM
T3 sequence (whole entry): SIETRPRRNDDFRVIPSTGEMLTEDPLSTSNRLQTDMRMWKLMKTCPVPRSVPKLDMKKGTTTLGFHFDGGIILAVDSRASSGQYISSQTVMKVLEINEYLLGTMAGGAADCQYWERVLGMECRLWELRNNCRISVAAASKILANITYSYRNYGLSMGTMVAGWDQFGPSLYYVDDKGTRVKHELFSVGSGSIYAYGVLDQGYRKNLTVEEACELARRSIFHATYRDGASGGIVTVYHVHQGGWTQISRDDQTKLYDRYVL

Homo sapiens = species on record: Homo sapiens; experiment: To identify inhibition of the IFN signalling (Jak-Stat) pathway via expression of an eGFP reporter gene under the control of an IFN-stimulated response element (ISRE) containing MxA promoter.; type: functional; conditions: 30 µM
[6] = target: T4, Tyrosyl-tRNA synthetase, putative (Trypanosoma cruzi (strain CL Brener)) (UniProt Q4DSP6); experiment: Trypanosoma cruzi tyrosyl tRNA synthetase (TcYRS) _High Tyrosine SOP; type: functional; conditions: 30 µM; also: in the data most compounds retested in dose-response had high values
T4 sequence (whole entry): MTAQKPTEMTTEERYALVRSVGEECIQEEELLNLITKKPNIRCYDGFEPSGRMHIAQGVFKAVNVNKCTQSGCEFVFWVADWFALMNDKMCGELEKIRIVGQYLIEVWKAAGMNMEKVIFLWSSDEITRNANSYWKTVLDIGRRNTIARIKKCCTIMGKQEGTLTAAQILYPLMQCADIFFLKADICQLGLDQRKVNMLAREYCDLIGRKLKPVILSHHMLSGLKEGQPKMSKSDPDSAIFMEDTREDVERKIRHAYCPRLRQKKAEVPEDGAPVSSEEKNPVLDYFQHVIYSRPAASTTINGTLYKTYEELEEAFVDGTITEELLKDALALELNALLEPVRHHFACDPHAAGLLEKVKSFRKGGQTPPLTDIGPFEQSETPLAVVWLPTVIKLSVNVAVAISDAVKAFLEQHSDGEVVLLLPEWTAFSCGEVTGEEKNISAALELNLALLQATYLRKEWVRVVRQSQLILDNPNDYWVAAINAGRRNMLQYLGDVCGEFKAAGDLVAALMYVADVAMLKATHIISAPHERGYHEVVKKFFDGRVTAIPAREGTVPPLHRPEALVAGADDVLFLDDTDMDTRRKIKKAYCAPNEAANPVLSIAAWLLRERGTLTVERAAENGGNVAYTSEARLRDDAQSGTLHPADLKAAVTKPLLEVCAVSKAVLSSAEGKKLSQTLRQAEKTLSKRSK

[7] = target: T4, Tyrosyl-tRNA synthetase, putative (Trypanosoma cruzi (strain CL Brener)); experiment: Trypanosoma cruzi tyrosyl tRNA synthetase (TcYRS) SOP; type: functional; conditions: 30 µM
[8] = target: Chromo domain-containing protein 1 (Saccharomyces cerevisiae (strain ATCC 204508 / S288c) (Baker's yeast)) (UniProt P32657); experiment: ScCHD-1 Enzyme Inhibition Assay; type: functional; conditions: 30 µM; also: in the data most compounds retested in dose-response had high values
Chain of Chromo domain-containing protein 1 (Saccharomyces cerevisiae (strain ATCC 204508 / S288c) (Baker's yeast)) (P32657 whole entry, the tested form may be a part): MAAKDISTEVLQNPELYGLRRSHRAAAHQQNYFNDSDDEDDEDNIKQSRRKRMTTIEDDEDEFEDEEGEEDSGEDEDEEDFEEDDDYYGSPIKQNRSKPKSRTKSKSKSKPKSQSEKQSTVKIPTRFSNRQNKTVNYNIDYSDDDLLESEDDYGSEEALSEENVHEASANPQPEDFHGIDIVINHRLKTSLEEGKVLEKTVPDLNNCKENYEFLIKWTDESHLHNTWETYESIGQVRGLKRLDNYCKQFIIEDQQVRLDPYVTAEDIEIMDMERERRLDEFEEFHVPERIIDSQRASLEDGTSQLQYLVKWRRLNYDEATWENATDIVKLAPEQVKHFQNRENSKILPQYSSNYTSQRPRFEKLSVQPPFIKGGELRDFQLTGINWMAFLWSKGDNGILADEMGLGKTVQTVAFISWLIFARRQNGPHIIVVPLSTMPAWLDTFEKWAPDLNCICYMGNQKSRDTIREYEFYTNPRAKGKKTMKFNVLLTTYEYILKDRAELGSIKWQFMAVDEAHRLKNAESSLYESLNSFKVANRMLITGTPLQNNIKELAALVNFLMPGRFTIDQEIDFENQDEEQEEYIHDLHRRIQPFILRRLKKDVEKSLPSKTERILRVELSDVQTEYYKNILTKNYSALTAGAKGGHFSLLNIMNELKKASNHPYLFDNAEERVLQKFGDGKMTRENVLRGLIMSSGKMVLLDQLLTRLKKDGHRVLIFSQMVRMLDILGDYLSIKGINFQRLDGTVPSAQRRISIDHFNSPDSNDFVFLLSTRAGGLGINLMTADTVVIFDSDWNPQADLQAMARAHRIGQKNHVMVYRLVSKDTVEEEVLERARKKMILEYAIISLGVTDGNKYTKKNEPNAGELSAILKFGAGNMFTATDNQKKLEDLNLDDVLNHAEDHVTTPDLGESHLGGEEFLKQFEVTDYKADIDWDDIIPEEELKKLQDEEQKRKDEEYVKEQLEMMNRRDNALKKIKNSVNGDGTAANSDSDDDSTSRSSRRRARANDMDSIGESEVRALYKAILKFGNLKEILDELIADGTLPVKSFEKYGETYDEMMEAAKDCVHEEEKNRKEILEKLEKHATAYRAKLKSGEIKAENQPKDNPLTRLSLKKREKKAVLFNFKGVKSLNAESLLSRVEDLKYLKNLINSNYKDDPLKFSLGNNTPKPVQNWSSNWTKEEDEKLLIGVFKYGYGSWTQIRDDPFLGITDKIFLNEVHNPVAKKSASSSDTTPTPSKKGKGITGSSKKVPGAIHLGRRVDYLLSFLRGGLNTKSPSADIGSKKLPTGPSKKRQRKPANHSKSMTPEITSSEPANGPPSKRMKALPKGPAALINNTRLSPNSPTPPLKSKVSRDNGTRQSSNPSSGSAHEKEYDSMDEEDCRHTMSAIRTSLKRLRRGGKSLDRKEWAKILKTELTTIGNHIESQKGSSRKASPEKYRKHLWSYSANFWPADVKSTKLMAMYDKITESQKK

Chain of Sialic acid-binding Ig-like lectin 9 (Homo sapiens) (Q9Y336 whole entry): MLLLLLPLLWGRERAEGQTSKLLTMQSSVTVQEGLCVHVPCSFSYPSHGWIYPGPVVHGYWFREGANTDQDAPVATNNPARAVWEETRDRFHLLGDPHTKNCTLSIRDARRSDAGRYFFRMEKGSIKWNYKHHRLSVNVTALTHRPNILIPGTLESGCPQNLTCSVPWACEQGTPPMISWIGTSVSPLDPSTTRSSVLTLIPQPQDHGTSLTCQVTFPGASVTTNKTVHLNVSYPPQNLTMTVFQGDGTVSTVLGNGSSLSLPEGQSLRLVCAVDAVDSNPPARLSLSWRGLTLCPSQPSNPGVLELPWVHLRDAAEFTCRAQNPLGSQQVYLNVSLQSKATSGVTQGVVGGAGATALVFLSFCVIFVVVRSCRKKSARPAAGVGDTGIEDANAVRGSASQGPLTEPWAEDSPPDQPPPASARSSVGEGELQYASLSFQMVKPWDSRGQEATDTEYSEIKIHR
Chain of Protein translocase subunit SecA (Escherichia coli (strain K12)) (P10408 whole entry): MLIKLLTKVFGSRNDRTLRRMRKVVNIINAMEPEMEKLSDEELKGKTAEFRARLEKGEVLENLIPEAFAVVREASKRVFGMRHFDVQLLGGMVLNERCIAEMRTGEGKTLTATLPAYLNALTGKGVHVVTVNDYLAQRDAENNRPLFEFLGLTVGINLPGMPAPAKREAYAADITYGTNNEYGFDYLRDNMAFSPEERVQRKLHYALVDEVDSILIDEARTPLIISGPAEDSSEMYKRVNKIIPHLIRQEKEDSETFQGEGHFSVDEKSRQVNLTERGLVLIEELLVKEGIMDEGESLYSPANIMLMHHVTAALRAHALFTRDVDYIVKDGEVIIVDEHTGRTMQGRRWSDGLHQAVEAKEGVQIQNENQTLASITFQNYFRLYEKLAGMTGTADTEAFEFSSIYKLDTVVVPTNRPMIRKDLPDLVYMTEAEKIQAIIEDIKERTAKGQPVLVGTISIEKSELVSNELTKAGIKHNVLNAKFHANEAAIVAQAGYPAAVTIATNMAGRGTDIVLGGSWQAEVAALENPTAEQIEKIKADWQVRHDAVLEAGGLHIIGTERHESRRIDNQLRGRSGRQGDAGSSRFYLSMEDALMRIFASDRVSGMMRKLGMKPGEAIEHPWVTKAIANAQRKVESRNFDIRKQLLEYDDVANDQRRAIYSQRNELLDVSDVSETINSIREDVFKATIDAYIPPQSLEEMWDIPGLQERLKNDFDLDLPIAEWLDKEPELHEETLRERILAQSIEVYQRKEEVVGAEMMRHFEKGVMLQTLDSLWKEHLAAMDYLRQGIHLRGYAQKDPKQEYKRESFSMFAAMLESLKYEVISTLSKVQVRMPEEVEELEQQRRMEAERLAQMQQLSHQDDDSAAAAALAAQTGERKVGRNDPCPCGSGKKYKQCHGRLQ

Compound | Percent Effect [1] [%] | Percent Effect [2] [%] | Percent Effect [3] [%] | Percent Effect (Trypanosoma cruzi) [%] | Percent Effect [4] [%] | Percent Effect [5] [%] | Percent Effect (Homo sapiens) [%] | Percent Effect [6] [%] | Percent Effect [7] [%] | Percent Effect [8] [%]
CCc1nc(C2CCCN2C(=O)c2c[nH]c(C)n2)no1 (stereo not given) | -9.57 | 10.7 | 18.3 | 3.41 | -2.66 | 12.1 | -2.6 | 7.89 | 12.8 | -9.37
O=C1CCC2(CCN(Cc3ccc(F)cc3)CC2)N1Cc1ccccc1 | -4.42 | 3.9 | -4.8 | -2.63 | -0.913 | 9.7 | 1.33 | 5.8 | 7.5 | -4.62
CCOC(=O)N1CCN(C(=O)c2sc(-c3ccc(F)cc3)nc2C)CC1 | -7.21 | 5.41 | 8.85 | -1.65 | 1.05 | 17.5 | 1.22 | 4.79 | 12.2 | -3.55
COc1ncc(C2CC(=O)NCc3nc4ccccn4c32)cn1 (stereo not given) | -5.62 | 5.41 | 1.68 | -1.46 | 1.75 | 6.34 | 3.05 | 7.98 | 14.6 | -1.5
Cc1n[nH]c(=O)c2c(NC(=O)CN3CCOC(C)C3)oc(C)c12 (stereo not given) | 1.61 | 17.9 | -15.7 | 1.78 | 4.92 | 16.6 | 25.5 | 3.35 | 18.1 | -6.38
CCS(=O)(=O)N1CCC2(CC1)CN(Cc1ccccn1)C(=O)CO2 | 2.67 | 1.3 | 1.21 | -0.487 | 1.62 | 3.44 | -2.87 | -1.58 | 0 | 2.48
Cc1noc(C)c1CN1CCN(Cc2nccn2C)CC1 | -3.95 | 2.67 | 3.64 | -1.81 | -0.444 | 13.7 | -5.05 | 6.84 | 7.69 | -11.9
COCCN1C[C@H]2[C@@H](C1)N(C(=O)c1cccs1)CC[C@H]2OC | -5.76 | -108 | 1.61 | 7.11 | -6.07 | 4.5 | -13.9 | 1.58 | 7.69 | 1.4
O=C(Cn1c(=O)nc2n1C(=O)N(c1ccccc1)C2)Nc1ccccc1 | -6.94 | 16.2 | 9.15 | 2.23 | 24.8 | 23.6 | 5.58 | 6.92 | 14.6 | 75.6
